# Results as given in the supplement of paper PMC10477191.
# ± gives the standard deviation of the averaged measurements.
# Tested on: Drosophila virilis antennal basiconic sensillum AB5
# Assay: odor-evoked OSN spike response (post minus pre-stimulus); higher = stronger neuronal excitation
# Conditions: odor dilution: 10^-4
# Procedure: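 Single sensillum recordings from antennal basiconic sensilla of D. virilis. A 500 ms pulse of odorant (10^-4 in mineral oil or DMSO) was delivered; the response is the change in spike frequency between the 1 s pre- and post-stimulus windows (spikes/s).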
row,SMILES,odor-evoked OSN spike response [spikes/s]
1,COC(=O)c1ccccc1 [methyl benzoate],49.2 ± 8.7
2,CC(=O)OC/C=C(\C)CCC=C(C)C [geranyl acetate],81 ± 11
3,CC(=O)c1ccccc1 [Acetophenone],65.7 ± 8.1
4,"COc1cccc(OC)c1O [Phenol, 2,6-dimethoxy- (powder)]",54 ± 20
5,CCCCCOC(C)=O [pentyl acetate],65.7 ± 11
